Inconclusive results are not listed. A call without a number means that no potency is given here. Calls of active or inactive are those of the source. The call rests on the fitted dose curve; in most records, active means well fitted cell-killing curve with a large enough effect; inconclusive means small, poorly fitted or top-dose-only effect; inactive means flat fitted curve, though single readings scatter.
Assay: Quantitative highthroughput screen to assess conditional lethalithy of P12 Ichikawa cells grown in RPMI1640 with dialyzed fetal bovine serum (RPMI+ds) (AID 1963880); further: nearly all actives have a fitted effect of over 35% in size
Conditions: ATP luminescence, 48 h; Potency: P12-Ichikawa viability; series mostly up to 45.8 µM
Source text: Assay Provider: Jason Cantor Ph.D.
Department of Biochemistry
University of Wisconsin-Madison, Madison, WI, USA
Chemical screening studies have identified drug sensitivities across hundreds of cancer cell lines but most putative therapeutics fail to translate. Discovery and development of drug candidates in models that more accurately reflect nutrient levels in human blood is a major challenge. Here we performed high-throughput screens in conventional versus Human Plasma-Like Medium (HPLM) to identify compounds that were "missed" when screening using the artificial culture condition. Sets of conditional anticancer compounds spanned phases of clinical development and included non-oncology drugs were assessed. […] We also traced conditional phenotypes for several chemotherapeutics to availability of HPLM-specific metabolites and confirmed others for compounds whose reported targets are encoded by nonessential genes. Our findings establish generalizable strategies for exploiting conditional lethality in HPLM to reveal therapeutic candidates and mechanisms of action in cancer cells.
Described herein are the results of each viability screens against three cell lines: NOMO1 (an acute myeloid leukemia cell line); P12-Ichikawa (a T-cell acute lymphoblastic leukemia); and SEM (a B-cell ALL). Each assay was screened using 3 different cell culture media: homemade human plasma-Like medium with 10% dialyzed fetal bovine serum (HPLM+ds); RPMI1640 with 10% untreated FBS and 5mM glucose (RPMI+s); and RPMI1640 with 10% dialyzed fetal bovine serum and 5 mM glucose (RPMI+ds).
PROTOCOL TABLE (as described by Inglese J, Shamu CE and Guy RK. 2007)
SEQUENCE No. (e.g., 1, 2, 3, etc.); […] (e.g., Cells, Incubation, Reagent, etc.); VALUE and DESCRIPTION.
1; Cells; 5 uL; white, solid bottom 1536-well Greiner assay plate.
2; Compounds; 23 nL; Kalypsis pin tool (Wako USA) equipped with a 1536-well pin head to transfer to the assay plates.
3; Incubation; 48 hours; 37C incubation.
4; Reagent; 3 uL; CellTiter Glo (Promega).
5; Incubation; 5 min, room temperature
6; Detection; Luminescence, Viewlux PerkinElmer.
NOTES (numbers refer to Sequence numbers above)
1. Briefly, 5 ul of cell reagent was dispensed using a Multidrop Combi Dispenser. The NOMO1 and SEM cells were plated at 500 cells/well and the P12-Ichikawa line at 1000 cells/well.
2. After seeding the cells, 23 nL of MIPE 4.1 library compounds (in DMSO) were added to each plate using a Kalypsys 1536 Pintool dispenser. Bortezomib at final concentration of […] and DMSO were added to each plate as positive and negative controls respectively. For each screen, MIPE 4.1 compounds were added over an eleven-point concentration range […] in 3-fold dilutions.
3. Each plate was covered with a stainless steel gasketed lid to prevent evaporation and incubated for 48 hour at 37C, 95% relative humidity, and 5% CO2.
4-5. Three microliter CellTilter-GloTM luminescent substrate mix (Promega) reagent was added to the assay plate and incubated at room temperature for 5 min.
6. The luminescence signal was measured using a ViewLux (PerkinElmer) multiplate reader with a 2 second exposure time per plate. Data for each compound were normalized as percent viability such that measurements for DMSO and the empty well controls in each plate were defined as 100% and 0%, respectively.
In the case of `CCc1ccc(C(=O)Nc2cc(CN3CCN(C)CC3)cc(C(F)(F)F)c2)cc1C#Cc1cnc2ccnn2c1`, the Potency is reported as “inactive”.
With `CC(C=CC=C(C)C=CC1=C(C)CCCC1(C)C)=CC=CC=C(C)C=CC=C(C)C=CC1=C(C)CCCC1(C)C` the Potency was “inactive”.
For `COc1ccc(CCC(=O)c2c(O)cc(O[C@@H]3O[C@H](CO)[C@@H](O)[C@H](O)[C@@H]3O[C@@H]3O[C@@H](C)[C@H](O)[C@@H](O)[C@@H]3O)cc2O)cc1O`, the Potency was “inactive”.
For `COc1cccc2c1C(=O)c1c(O)c3c(c(O)c1C2=O)C[C@@](O)(C(=O)CO)C[C@H]3O[C@H]1C[C@H](N)[C@H](O)[C@H](C)O1`, the Potency was 2.09 µM (active).
In the case of `CC1=C(C(=O)O)N2C(=O)[C@@H](NC(=O)C(N)c3ccccc3)[C@H]2SC1` (stereo not given in full), the Potency is reported as “inactive”.
In the case of `CCN1CCN(C(=O)N[C@H](C(=O)N[C@@H]2C(=O)N3C(C(=O)O)=C(CSc4nnnn4C)CS[C@@H]23)c2ccc(O)cc2)C(=O)C1=O`, the Potency is reported as “inactive”.
With `Cc1[nH]c(C=C2C(=O)Nc3ccccc32)c(C)c1CCC(=O)O` the Potency was 18.7 µM (active).
In the case of `Cc1cnc(CNC(=O)c2c(=O)c3ccc(N4CCCN(C)CC4)nc3n3c2sc2ccccc23)cn1`, the Potency is reported as 10.2 µM (active).
For `CN(C)c1ccc(C(=O)NCCCCCCC(=O)NO)cc1`, the Potency was 1.18 µM (active).
With `CCn1cc(-c2ccnc3[nH]c(-c4cccc(CN(C)C)c4)cc23)c(-c2ccc(NC(=O)N(C)C)cc2)n1` the Potency was 0.0833 µM (active).
For `O=C(CCCCCCC(=O)Nc1cccnc1)NO`, the Potency was 7.43 µM (active).
In the case of `CCCCC(C)(C)[C@H](O)C=C[C@H]1[C@H](O)CC(=O)[C@H]1CC=CCCCC(=O)O`, the Potency is reported as 23.5 µM (active).
For `CC(=O)[C@H]1CC[C@H]2[C@@H]3CCC4=CC(=O)CC[C@]4(C)[C@H]3CC[C@]12C`, the Potency was “inactive”.
In the case of `CCCCCCCN(CC)CCCC(O)c1ccc(NS(C)(=O)=O)cc1` (stereo not given), the Potency is reported as 18.7 µM (active).
In the case of `C[C@H]1COC2=C1C(=O)C(=O)c1c2ccc2c1CCCC2(C)C`, the Potency is reported as “inactive”.
With `O=C1C(Cl)=C(NCCN2CCOCC2)C(=O)c2ncccc21` the Potency was 20.9 µM (active).
With `C[C@H](NC(=O)C(=O)Nc1ccccc1C(C)(C)C)C(=O)N[C@@H](CC(=O)O)C(=O)COc1c(F)c(F)cc(F)c1F` the Potency was 14.8 µM (active).
For `COc1cc2ncnc(Nc3cc(Br)c(O)c(Br)c3)c2cc1OC`, the Potency was “inactive”.
For `COc1ccc(-c2coc3cc(O)ccc3c2=O)cc1`, the Potency was “inactive”.
In the case of `CC(C)OC(=O)[C@H](C)N[P@](=O)(OC[C@H]1O[C@@H](n2ccc(=O)[nH]c2=O)[C@](C)(F)[C@H]1O)Oc1ccccc1`, the Potency is reported as 4.69 µM (active).
In the case of `COc1cc2c(cc1Cc1cccc(Cl)c1F)c(=O)c(C(=O)O)cn2[C@H](CO)C(C)C`, the Potency is reported as 16.6 µM (active).
For `Cn1cc(-c2ccc3ncc(Cc4ccc5ncccc5c4)n3n2)cn1`, the Potency was “inactive”.
In the case of `CNC(=O)c1ccc(Nc2ncc(C(F)(F)F)c(NCc3nccnc3N(C)S(C)(=O)=O)n2)cc1`, the Potency is reported as “inactive”.
In the case of `CN(C)c1nc(Cc2ccc(NC(=O)c3ccc4ccccc4c3)cc2)nc(Cl)c1CC(=O)O`, the Potency is reported as 5.26 µM (active).
With `COc1ccc2cccc(CCNC(C)=O)c2c1` the Potency was “inactive”.
In the case of `O=C1c2cccc(O)c2C(=O)c2c(O)cc(CO)cc21`, the Potency is reported as “inactive”.
With `CCOc1cc2c(c(F)c1OCC)C(=N)N(CC(=O)c1cc(N3CCOCC3)c(OC)c(C(C)(C)C)c1)C2` the Potency was “inactive”.
With `CC(C)c1ccc2c(c1)c(SC(C)(C)C)c(CC(C)(C)C(=O)O)n2Cc1ccc(Cl)cc1` the Potency was “inactive”.
In the case of `CC(C)(C)c1cc(C(=O)O)c(NC(=O)Nc2ccc3[nH]ncc3c2)s1`, the Potency is reported as “inactive”.
In the case of `NS(=O)(=O)c1cc(Cl)c(Cl)c(S(N)(=O)=O)c1`, the Potency is reported as “inactive”.
For `CC(C)c1nn(-c2c(Cl)cccc2Cl)c2nc(Cc3ccc(OCCO)cc3)[nH]c(=O)c12`, the Potency was 0.148 µM (active).
In the case of `CN1CCC[C@H]1CCO[C@](C)(c1ccccc1)c1ccc(Cl)cc1`, the Potency is reported as “inactive”.
For `CN[C@@H](C)C(=O)N[C@H]1CN(C(=O)CC(C)C)CC[C@H]2CC[C@@H](C(=O)NC(c3ccccc3)c3ccccc3)N2C1=O`, the Potency was 11.8 µM (active).
For `COc1ccc(-c2ccc3c(N4CCOCC4)nc(N4C[C@@H](C)O[C@@H](C)C4)nc3n2)cc1CO`, the Potency was 1.87 µM (active).
For `CN1CCN(c2c(F)cc3c(=O)c(C(=O)O)cn4c3c2OCN4C)CC1`, the Potency was “inactive”.
For `COc1cc(Cl)cn2c(-c3cccc(NC4CNC4)n3)cnc12`, the Potency was “inactive”.
For `COc1cc(C=CC(=O)O)ccc1O`, the Potency was “inactive”.
With `COc1ccc2c(OCc3nnc4ccc(-c5ccccc5)nn34)ccnc2c1` the Potency was “inactive”.
With `Nc1ncnc2c1ncn2[C@@H]1O[C@H](CO)C[C@@H]1O` the Potency was “inactive”.
For `Cn1cnc(=N)c2[nH]cnc21`, the Potency was 7.43 µM (active).

From PubChem BioAssay (NCATS)
Potency means the concentration at half of the fitted maximal effect.
